Our source for the outcome and AC50 values is PubChem BioAssay (EPA / NIEHS).

Records with an inconclusive call do not appear. Calls of active or inactive are those of the source. Rule for the calls, unless noted: active = hit-call score of the fitted dose curve at least 0.9, where 1 is the maximum; inconclusive = response in the unintended direction; inactive = score below 0.9.

Assay [1] is described as follows: ATG_AP_1_CIS: Attagene CIS-FACTORIAL HepG2 Assay for human Activator Protein 1 (AP-1) (AID 2282931; active = hit-call score of the fitted dose curve at least 0.9, where 1 is the maximum; inactive = score below 0.9). The conditions noted are these: HepG2 Attagene cis-factorial AP-1 reporter mRNA; actives raise or lower the signal. Put shortly:
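HepG2 cells transiently transfected with cis-element-driven multiplex reporter units; 24 h compound exposure. Reporter mRNA quantified by RT-PCR, FAM-labelled fragments resolved by capillary electrophoresis; bidirectional fit versus DMSO baseline.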

Assay [2] can be described thus: ATG_E_Box_CIS: Attagene CIS-FACTORIAL HepG2 Assay for human Enhancer Box (E-box) (AID 2282936; active = hit-call score of the fitted dose curve at least 0.9, where 1 is the maximum; inactive = score below 0.9). The conditions noted are these: HepG2 E-box cis-reporter transcription, actives raise or lower the signal. Put shortly: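 Multiplexed CIS reporter system in transiently transfected HepG2 cells measures native transcription factor activity. Reporter RNA after 24 h exposure is profiled by RT-PCR-capillary electrophoresis.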

Assay [3] is described as follows: ATG_M_61_CIS: Attagene CIS-FACTORIAL HepG2 Assay for M61 Transcription Factor (Internal Marker) (AID 2282937; active = hit-call score of the fitted dose curve at least 0.9, where 1 is the maximum; inactive = score below 0.9). To be noted: HepG2 Attagene CIS-FACTORIAL M61 internal marker reporter; actives raise or lower the signal. The essentials:
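HepG2 cells transiently transfected with cis-element-driven multiple reporter transcription units, dosed for 24 h. Reporter mRNA measured by RT-PCR, 6-FAM primer-extension labelling, HpaI digestion and capillary electrophoresis; bidirectional fit versus DMSO baseline.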

Assay [4] is described as follows: ATG_GRE_CIS: Attagene CIS-FACTORIAL HepG2 Assay for human Glucocorticoid Response Elements (GRE) (AID 2282947; active = hit-call score of the fitted dose curve at least 0.9, where 1 is the maximum; inactive = score below 0.9). The conditions noted are these: HepG2 GRE cis-reporter, Attagene multiplex mRNA; actives raise or lower the signal. The essentials: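 Following 24 h chemical exposure of transiently transfected HepG2 cells, total RNA was reverse-transcribed and reporter cDNA amplified, fluorescently labelled and sized by capillary electrophoresis. Signal gain or loss was fitted relative to DMSO vehicle.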

Assay [5] is described as follows: ATG_PBREM_CIS: Attagene CIS-FACTORIAL HepG2 Assay for human Phenobarbital-responsive Enhancer Module (PBREM) (AID 2282955; active = hit-call score of the fitted dose curve at least 0.9, where 1 is the maximum; inactive = score below 0.9). To be noted: HepG2 PBREM cis-reporter, Attagene multiplexed transcription; actives raise or lower the signal. The essentials:
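HepG2 cells transiently transfected with multiple cis-regulated reporter transcription units; endogenous factor activity at the PBREM element measured as reporter mRNA 24 h after dosing, via RT-PCR and capillary electrophoresis of fluorescent fragments; bidirectional fitting versus DMSO.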

Assay [6] can be described thus: ATG_M_06_TRANS: Attagene TRANS-FACTORIAL HepG2 Assay for M06 Transcription Factor (Internal Marker) (AID 2282983).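 Note: reporter transcript level by RT-PCR then capillary electrophoresis fluorescence.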 To be noted: HepG2 Attagene TRANS M06 internal marker reporter. The essentials:
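HepG2 cells transiently transfected with GAL4-UAS multiple reporter units, dosed 24 h. Reporter RNA reverse-transcribed, PCR-amplified, 6-FAM-labeled, HpaI-digested and quantified by capillary electrophoresis; this internal-marker signal fitted upward relative to DMSO.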

The nature of assay [7]: ATG_NFI_CIS: Attagene CIS-FACTORIAL HepG2 Assay for human Nuclear Factor I (NFI) (AID 2282989; active = hit-call score of the fitted dose curve at least 0.9, where 1 is the maximum; inactive = score below 0.9). The conditions noted are these: HepG2 cis-regulatory reporter, NFI response element transcription; actives raise or lower the signal. The essentials: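 Transient MRTU transfection of HepG2 → 24 h chemical dosing → total RNA, oligo(dT) RT → PCR, 6-FAM primer extension, HpaI cut → capillary electrophoresis. Endpoint fitted bidirectionally relative to DMSO.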

Assay [8] has as its target Retinoic acid receptor RXR-alpha (Homo sapiens) (UniProt P19793). The experiment in a line: ATG_RXRa_TRANS: Attagene TRANS-FACTORIAL HepG2 Assay for human Retinoid X Receptor alpha (RXRa) (AID 2283012). The essentials:
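Transient transfection of human HepG2 with multiple GAL4-UAS reporter constructs; 24 h compound exposure; total RNA isolated, reverse-transcribed, PCR-amplified, 6-FAM labelled, HpaI-cut, resolved by capillary electrophoresis. Positive-direction fit versus DMSO.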

Assay [9] deals with human Retinoid X Receptor beta (RXRb), RXRB (gene 6257) (UniProt P28702). The experiment in a line: ATG_RXRb_TRANS: Attagene TRANS-FACTORIAL HepG2 Assay for human Retinoid X Receptor beta (RXRb) (AID 2283013). Put shortly:
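Transfect HepG2 with GAL4-UAS multi-reporter constructs (chimeric NR-Gal4, TRANS format); dose compound 24 h; isolate RNA, RT-PCR, FAM primer extension, HpaI digest; quantify by capillary electrophoresis; positive direction vs DMSO.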

Assay [10] has as its target Cellular tumor antigen p53 (Homo sapiens) (UniProt P04637). The experiment in a line: TOX21_p53_BLA_p2_ratio: Tox21 HCT-116 p53 Agonism Beta-lactamase Assay, Ratio, Phase 2 (AID 2283592). Put shortly:
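HCT-116 cells with p53-responsive beta-lactamase reporter, 4000 cells/well, preincubated 5 h, then compound in DMSO (217-fold dilution) for 16 h at 37C. CCF4-AM substrate 2 h at room temperature; 460/530 nm emission ratio fitted upward versus DMSO.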

Assay [11] has the same target. The experiment in a line: TOX21_p53_BLA_p5_ratio: Tox21 HCT-116 p53 Agonism Beta-lactamase Assay, Ratio, Phase 5 (AID 2283599). Put shortly: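 HCT-116 cells carrying a p53-inducible beta-lactamase reporter were seeded at 4000 cells/well and dosed after 5 h with compound in DMSO (217-fold dilution). After 16 h at 37C, CCF4-AM substrate was added for 2 h, and the 460/530 nm emission ratio was scored as gain-of-signal versus DMSO.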

Assay [12] is described as follows: TOX21_p53_BLA_p5_viability: Viability Assessment in the Tox21 HCT-116 p53 Agonism Beta-lactamase Assay, Phase 5 (AID 2283600). The essentials:
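HCT-116 p53 beta-lactamase reporter cells, 4000/well, were exposed to compound (pin transfer, 217-fold dilution) for 16 hours at 37C. Cellular ATP was read by CellTiter-Glo luminescence after 30 min at room temperature.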

For assay [13], the target named is Hypoxia-inducible factor 1-alpha (Homo sapiens) (UniProt Q16665). The experiment in a line: ATG_HIF1a_CIS: Attagene CIS-FACTORIAL HepG2 Assay for human Hypoxia Inducible Factor 1 (HIF1A) (AID 2282951; active = hit-call score of the fitted dose curve at least 0.9, where 1 is the maximum; inactive = score below 0.9). To be noted: HepG2 Attagene cis-factorial HIF1a reporter transcription; actives raise or lower the signal. The essentials:
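HepG2 cells transiently transfected with multiplexed cis-promoter reporter units; reporter mRNA read 24 h after dosing by RT-PCR, 6-FAM primer-extension labelling, HpaI digestion and capillary electrophoresis. Bidirectional fit versus DMSO baseline.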

Assay [14] has as its target Cellular tumor antigen p53 (Homo sapiens) (UniProt P04637). The experiment in a line: TOX21_p53_BLA_p4_ratio: Tox21 HCT-116 p53 Agonism Beta-lactamase Assay, Ratio, Phase 4 (AID 2283601). The essentials: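 HCT116 cells carrying an inducible beta-lactamase reporter were plated at 4000 cells/well, rested 5 h, then exposed to compounds in DMSO (217-fold dilution) for 16 h at 37C. CCF4-AM substrate was loaded 2 h at room temperature; 460/530 nm emission ratio scored gain-of-signal versus DMSO.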

Assay [15] can be described thus: ACEA_ER_AUC_viability: ACEA Biosciences xCELLigence Real-Time Cell Analysis on Estrogen Receptor Agonism for Viability (AID 2283782).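 Note: continuous compound exposure with impedance area under curve over 80 h; hit means loss of impedance signal meaning reduced cell growth or viability.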 The essentials:
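T-47D human breast cells in phenol red-free RPMI1640 with 10% charcoal-stripped FBS were dosed with an 8-point 1:4 dilution series from 100 uM top final concentration, in duplicate. Impedance-based growth was followed for 80 h; AUC analysed versus DMSO.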

Assay [16] addresses Aryl hydrocarbon receptor (Homo sapiens) (UniProt P35869). The experiment in a line: ATG_Ahr_CIS: Attagene CIS-FACTORIAL HepG2 Assay for human Aryl Hydrocarbon Receptor (Ahr) (AID 2282930; active = hit-call score of the fitted dose curve at least 0.9, where 1 is the maximum; inactive = score below 0.9). The conditions noted are these: HepG2 AhR cis-factorial reporter transcription; actives raise or lower the signal. The essentials: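 Following 24 h of chemical dosing, transfected HepG2 liver cells with cis-driven reporter units were lysed for RNA; reporter mRNA was quantified via RT-PCR and capillary electrophoresis, and responses fitted bidirectionally from DMSO.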

Assay [17] in a line: ATG_M_19_TRANS: Attagene TRANS-FACTORIAL HepG2 Assay for M19 Transcription Factor (Internal Marker) (AID 2282974). The conditions noted are these: HepG2 Attagene TRANS-FACTORIAL M19 internal marker reporter. The essentials: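 HepG2 cells transiently transfected with multiple GAL4-UAS reporter transcription units were exposed to chemicals for 24 h. Reporter mRNA was read by RT-PCR, 6-FAM primer extension, HpaI digestion and capillary electrophoresis; gain of signal fitted relative to DMSO.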

In assay [18] the target is Peroxisome proliferator-activated receptor gamma (Homo sapiens) (UniProt P37231). The experiment in a line: ATG_PPARg_TRANS: Attagene TRANS-FACTORIAL HepG2 Assay for human Peroxisome Proliferator-activated Receptor-gamma (PPARg) (AID 2283007). The essentials:
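HepG2 cells transiently transfected with multiplexed GAL4-UAS reporter units and exogenous chimeric NR-Gal4 proteins; reporter mRNA quantified after 24 h compound exposure by RT-PCR, fluorescent labelling, HpaI digestion and capillary electrophoresis; gain-of-signal fitted versus DMSO baseline.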

Assay [19] can be described thus: ATG_PPRE_CIS: Attagene CIS-FACTORIAL HepG2 Assay for human Peroxisome Proliferator-activated Response Element (PPRE) (AID 2282958; active = hit-call score of the fitted dose curve at least 0.9, where 1 is the maximum; inactive = score below 0.9). The conditions noted are these: HepG2 PPRE cis-element reporter, Attagene transcription factor profiling; actives raise or lower the signal. Put shortly:
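HepG2 cells transiently transfected with multiplexed cis-element reporter units measure endogenous transcription factor activity. After 24 h compound exposure, reporter mRNA is quantified by RT-PCR, 6-FAM labeling, HpaI digestion and capillary electrophoresis; bidirectional fits are made against DMSO baseline.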

The nature of assay [20]: ATG_M_32_TRANS: Attagene TRANS-FACTORIAL HepG2 Assay for M32 Transcription Factor (Internal Marker) (AID 2282984).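 Note: transcript level of a background control reporter unit measured by RT-PCR and capillary electrophoresis.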 To be noted: HepG2 Attagene TRANS M32 internal marker reporter. The essentials: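 Human hepatoma HepG2, transient MRTU transfection, 24 h treatment. RNA → RT-PCR → fluorescent primer extension → HpaI digest (2 h, 37 C) → CE. Positive-direction fit vs DMSO.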

Chain of Retinoic acid receptor RXR-alpha (Homo sapiens) (P19793 whole entry, looked up, the tested form may be a part): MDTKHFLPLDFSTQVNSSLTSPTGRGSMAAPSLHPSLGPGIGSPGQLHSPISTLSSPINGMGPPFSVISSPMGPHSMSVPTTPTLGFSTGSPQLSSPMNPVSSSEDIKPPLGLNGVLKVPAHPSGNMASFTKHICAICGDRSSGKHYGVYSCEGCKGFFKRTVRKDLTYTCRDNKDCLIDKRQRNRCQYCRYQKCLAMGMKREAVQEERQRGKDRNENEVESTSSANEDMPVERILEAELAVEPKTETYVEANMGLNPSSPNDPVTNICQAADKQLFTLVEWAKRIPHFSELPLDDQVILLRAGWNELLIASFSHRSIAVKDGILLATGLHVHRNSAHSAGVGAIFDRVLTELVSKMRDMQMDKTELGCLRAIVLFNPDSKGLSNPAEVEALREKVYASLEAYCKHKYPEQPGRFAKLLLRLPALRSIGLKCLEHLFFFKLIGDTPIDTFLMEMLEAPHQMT
Chain of human Retinoid X Receptor beta (RXRb), RXRB (gene 6257) (P28702 whole entry, looked up, the tested form may be a part): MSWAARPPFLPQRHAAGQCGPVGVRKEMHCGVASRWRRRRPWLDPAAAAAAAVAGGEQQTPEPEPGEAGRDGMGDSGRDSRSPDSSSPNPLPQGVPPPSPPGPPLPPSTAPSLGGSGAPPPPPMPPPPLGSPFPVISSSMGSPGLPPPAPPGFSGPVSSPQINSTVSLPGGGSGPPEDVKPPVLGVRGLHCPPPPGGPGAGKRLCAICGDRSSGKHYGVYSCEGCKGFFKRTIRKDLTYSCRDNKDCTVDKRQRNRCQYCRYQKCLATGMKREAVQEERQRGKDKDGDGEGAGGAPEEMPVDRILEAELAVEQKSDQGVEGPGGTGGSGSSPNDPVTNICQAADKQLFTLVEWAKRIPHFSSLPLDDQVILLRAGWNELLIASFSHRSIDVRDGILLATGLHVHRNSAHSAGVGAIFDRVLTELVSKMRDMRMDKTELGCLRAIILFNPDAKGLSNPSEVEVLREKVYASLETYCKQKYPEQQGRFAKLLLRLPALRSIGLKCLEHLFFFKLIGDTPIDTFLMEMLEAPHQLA
Chain of Cellular tumor antigen p53 (Homo sapiens) (P04637 whole entry, looked up): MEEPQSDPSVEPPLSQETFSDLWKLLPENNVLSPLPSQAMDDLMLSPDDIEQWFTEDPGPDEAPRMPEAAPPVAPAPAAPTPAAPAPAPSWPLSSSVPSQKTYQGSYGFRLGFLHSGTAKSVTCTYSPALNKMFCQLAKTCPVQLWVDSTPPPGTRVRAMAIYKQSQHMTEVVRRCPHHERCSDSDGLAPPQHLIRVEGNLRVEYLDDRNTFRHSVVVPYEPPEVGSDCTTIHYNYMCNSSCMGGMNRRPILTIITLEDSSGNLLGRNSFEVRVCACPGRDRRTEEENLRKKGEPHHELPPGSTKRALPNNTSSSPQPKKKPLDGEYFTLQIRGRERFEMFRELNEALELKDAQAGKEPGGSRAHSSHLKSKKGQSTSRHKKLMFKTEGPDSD
Chain of Peroxisome proliferator-activated receptor gamma (Homo sapiens) (P37231 whole entry, looked up, the tested form may be a part): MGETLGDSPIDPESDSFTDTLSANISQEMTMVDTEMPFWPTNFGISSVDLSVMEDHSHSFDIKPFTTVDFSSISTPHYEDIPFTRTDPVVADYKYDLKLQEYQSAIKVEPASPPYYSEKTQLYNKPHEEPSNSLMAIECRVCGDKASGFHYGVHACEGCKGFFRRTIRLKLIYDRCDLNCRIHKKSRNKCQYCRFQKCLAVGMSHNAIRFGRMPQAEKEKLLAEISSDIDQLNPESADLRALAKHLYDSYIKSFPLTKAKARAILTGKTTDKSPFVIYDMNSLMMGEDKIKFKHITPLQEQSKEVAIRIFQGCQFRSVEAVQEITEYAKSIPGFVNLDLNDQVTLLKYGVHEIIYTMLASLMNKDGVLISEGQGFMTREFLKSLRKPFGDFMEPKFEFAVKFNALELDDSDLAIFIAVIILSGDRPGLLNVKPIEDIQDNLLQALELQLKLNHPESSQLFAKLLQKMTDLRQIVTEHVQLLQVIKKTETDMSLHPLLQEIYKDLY
Chain of Hypoxia-inducible factor 1-alpha (Homo sapiens) (Q16665 whole entry, looked up): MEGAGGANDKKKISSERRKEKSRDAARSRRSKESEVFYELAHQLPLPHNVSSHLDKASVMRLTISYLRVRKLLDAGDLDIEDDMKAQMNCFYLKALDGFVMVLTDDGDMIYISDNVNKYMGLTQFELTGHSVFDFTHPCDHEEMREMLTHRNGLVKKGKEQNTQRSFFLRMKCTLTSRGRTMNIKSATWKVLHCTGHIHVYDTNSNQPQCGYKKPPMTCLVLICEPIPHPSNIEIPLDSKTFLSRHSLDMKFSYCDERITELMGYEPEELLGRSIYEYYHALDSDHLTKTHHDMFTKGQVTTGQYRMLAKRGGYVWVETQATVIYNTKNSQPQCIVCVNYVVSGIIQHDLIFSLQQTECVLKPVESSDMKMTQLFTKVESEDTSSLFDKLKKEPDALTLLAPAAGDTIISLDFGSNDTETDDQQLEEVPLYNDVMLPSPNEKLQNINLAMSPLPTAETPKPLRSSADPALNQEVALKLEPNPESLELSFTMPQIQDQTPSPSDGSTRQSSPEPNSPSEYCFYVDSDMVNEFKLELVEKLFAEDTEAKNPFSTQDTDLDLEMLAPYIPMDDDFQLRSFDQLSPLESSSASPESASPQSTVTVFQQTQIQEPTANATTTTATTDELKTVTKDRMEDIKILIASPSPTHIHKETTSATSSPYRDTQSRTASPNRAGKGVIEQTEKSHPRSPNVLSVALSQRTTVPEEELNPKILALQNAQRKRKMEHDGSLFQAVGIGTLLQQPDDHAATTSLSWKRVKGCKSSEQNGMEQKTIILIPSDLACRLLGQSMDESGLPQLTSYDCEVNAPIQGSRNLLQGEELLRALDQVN
Chain of Aryl hydrocarbon receptor (Homo sapiens) (P35869 whole entry, looked up): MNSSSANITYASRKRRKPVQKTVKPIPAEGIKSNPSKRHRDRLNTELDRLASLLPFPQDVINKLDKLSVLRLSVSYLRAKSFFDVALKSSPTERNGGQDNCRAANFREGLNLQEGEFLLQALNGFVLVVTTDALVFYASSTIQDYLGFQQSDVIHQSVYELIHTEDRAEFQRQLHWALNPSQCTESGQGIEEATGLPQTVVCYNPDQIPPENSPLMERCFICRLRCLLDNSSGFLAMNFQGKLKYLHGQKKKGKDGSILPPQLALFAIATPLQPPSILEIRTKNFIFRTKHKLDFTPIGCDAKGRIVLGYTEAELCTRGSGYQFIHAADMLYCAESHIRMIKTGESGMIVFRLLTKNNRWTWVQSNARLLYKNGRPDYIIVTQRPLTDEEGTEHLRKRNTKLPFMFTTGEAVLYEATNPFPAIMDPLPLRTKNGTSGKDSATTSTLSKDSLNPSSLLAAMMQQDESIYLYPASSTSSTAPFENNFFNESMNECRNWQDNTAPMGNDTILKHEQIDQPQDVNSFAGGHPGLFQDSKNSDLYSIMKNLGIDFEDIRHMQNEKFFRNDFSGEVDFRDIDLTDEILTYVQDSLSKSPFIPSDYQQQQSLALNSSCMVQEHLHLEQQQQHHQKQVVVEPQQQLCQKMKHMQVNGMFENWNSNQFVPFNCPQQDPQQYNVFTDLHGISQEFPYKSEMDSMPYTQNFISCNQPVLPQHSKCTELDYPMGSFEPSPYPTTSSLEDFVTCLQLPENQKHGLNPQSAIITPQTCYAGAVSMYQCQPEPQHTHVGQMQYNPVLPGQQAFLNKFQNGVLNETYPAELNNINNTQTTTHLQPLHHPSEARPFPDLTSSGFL

Take `N#CCCCl`: the compound was called inactive in [1], in assay [2], in assay [3], in assay [4], in assay [5] and in [6]. Further, the compound was classed as inactive in [7], in assay [8], in assay [9], in assay [10], in assay [11] and in assay [12].

As for `C=CC(=O)OCCO`, the AC50 is 75.6 µM (active) in assay [1], 100 µM (active) in assay [13], 164 µM (active) in [7] and 46.4 µM (active) in [15]. For the same compound, the call in [3], in [4], in assay [5], in [6], in assay [8] and in assay [10] was inactive. Moreover, the result in assay [11], in assay [12] and in [14] was inactive.

Take `O=C=Nc1ccccc1`: in assay [16], the AC50 is 9.05 µM (active). Besides, the compound was called inactive in assay [1], in [2], in assay [3], in assay [13], in assay [5] and in assay [17]. In addition, the result in [18], in assay [8] and in [15] was inactive.

Take `BrCBr`: the outcome in assay [1], in assay [4], in assay [13], in [5], in assay [19] and in assay [17] was inactive. In addition, the call in assay [20], in assay [10], in assay [11], in assay [12] and in assay [14] was inactive.

`Cc1cc(C)c(C2=C(OC(=O)CC(C)(C)C)C3(CCCC3)OC2=O)c(C)c1`: the AC50 in [1] is 174 µM (active); in assay [7] it was 145 µM (active); in [18], 4.68 µM (active). In addition, the result in assay [2], in [3], in [4], in assay [13], in assay [5] and in assay [19] was inactive. Also, the compound was called inactive in assay [17], in assay [6], in assay [20] and in assay [15].

On to `COC(C)(C)CCC[C@H](C)C/C=C/C(C)=C/C(=O)OC(C)C`, for which the AC50 was 112 µM (active) in [1], 7.82 µM (active) in [18] and 79.3 µM (active) in assay [15]. The outcome in assay [2], in assay [3], in assay [13], in assay [5], in [17] and in [6] was inactive. Further, the call in assay [20], in assay [7], in assay [8], in assay [9], in assay [10] and in assay [11] was inactive. Also, the call in [12] and in assay [14] was inactive.

As to `CCCCNP(N)(N)=S`, the outcome in assay [1], in assay [3], in assay [4], in [13], in assay [19] and in assay [17] was inactive. The compound was called inactive in assay [20], in assay [7], in assay [10], in assay [11], in assay [12] and in [15].

On to `CCC(C)(C)O`, for which the compound was called inactive in assay [1], in [2], in assay [3], in assay [4], in assay [13] and in assay [5]. The compound was called inactive in [19], in assay [6], in assay [20], in assay [7] and in assay [15].

As for `CC(C)(C)C(=O)CCl`, the call in assay [1], in assay [3], in [4], in [19], in assay [17] and in assay [20] was inactive. The compound was called inactive in [7], in assay [8], in assay [9], in assay [10], in [11] and in assay [12]. For the same compound, the result in assay [14] and in assay [15] was inactive. Further, the AC50 in [13] was 62.4 µM (active); in assay [18] it was 25.7 µM (active).

A word on the AC50: it is the concentration at which the activity in the assay is half-maximal.
